# Measurements taken from the supplement of paper PMC6555819.
# Test system: VDR:RXRa (NR concentration 270 nM, RXRa partner concentration 90 nM)
# Test: PBM binding z-score (relative to random genomic background probes); higher = stronger binding; sequences stand for … in GC…GCGATTGACAGCGTAGAATGAAGG
# Method: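 Protein-binding microarray (Agilent 4x180K custom design, double-stranded 60-nt probes: 5' GC cap, 34-nt variable region, 24-nt constant primer region; full probe sequence given). Purified or IVT nuclear receptor:RXRα heterodimers (3:1 NR:RXRα, mostly 270:90 nM) or homodimers were incubated for 1 h in PBS with 2% milk and no ligand, then detected with Alexa488 antibodies. Fluorescence from o1-orientation probes (~5 replicates averaged) was converted to z-scores against 500 random hg19 background probes. Variable regions are seed direct-repeat (DR0–DR5) sites, all their single-nucleotide variants and half-site ablations.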
row,Sequence,PBM binding z-score
1,GGAACGAGGGCAAATTTGATAGCATCTGTCGACG,0.619
2,CATCCAAGGTCAGCAGGTCAGTGAAAGCGACGTG,4.18
3,ACAGACAGATGATGAAGGTAACTCAGGCTATCAT,0.0494
4,GCATATAGGTAATACAAGGAGAAAGTCCGATTGT,-0.177
5,AGTCAAACTTCATCTAGGTAACGTAAGATATGCT,-0.0435
6,CCTTACGGGTCACTGACAGGCTATAGCATTTGGA,3.07
7,ATCTCTAGGTAACCAAGTTCAGAGAATGCCGAAC,4.26
8,TCTGCTGGGTCAGTTGGTCAGCTAACGAGCTGCC,0.238
9,CAAACTAGGTCCAGGTCAAAGTCGGTTTGTGCCA,3.06
10,AATATTAGTTGAGACGAGGGCAACCGATAGGTTG,1.01
11,TCTCGGAGTACACGAAAGGTCAGAGCTCGACATC,3.41
12,CCGGCTAGGTCATGGTCAGCTAATCTACAGTATG,1.63
13,ATATGTAGGTTAGCTGGGTTCATTCAGACTAGGC,6.4
14,TCTTGTAGAGCAACAGGAGGTTAAGAAAGATCGA,0.0425
15,CCTAGCAGGCCAATCTGGGTGACTCAAGGCTTGA,-0.769
16,CCAGACAGGTGAGAAGGTAATTCAGCCTCGATTA,-0.16
17,AGTCAAAGTTCAGGACGAGGTAGCGTAAAGCACG,2.43
18,CCGACTGAGGCAGAAAGGTTACCATACCATCCGG,0.732
19,CCAACTAGGTCACAGAGGTCAAAGTCCGTGCGTA,7.88
20,CCTAGCAGGCCAGGGTCACTCGAGCATTTCGCTT,2.54

row,Sequence,PBM binding z-score
1,TATACAGGGTCAAAGGCCCGAGTACGAATGTCGA,4.53
2,CCTACTGGGCCAAAGGTCACTGATTCCAATGCTC,4.55
3,TCGAGTAGGTTAGGGGCATGCAGAATGGCGTCGA,0.195
4,TTACCAACGTGAAAGGTCGTTGATGCACGCCTTG,1.74
5,GCAGACAGGTGAAACGCAGGTAACGCAGGGTGGC,-0.489
6,TCATATAGGTAAACAGGTGAAGGTCCGTAAGTTA,0.989
7,CCGAGTAGGTTATGGGTCATTCAGGCAACGGTGA,2.67
8,AGTCAAAGTTCAGGACGAGGTAACGTACAGCACG,2.88
9,CCGACTAGGGCATAAGGTTACCATAAGCCAGCCC,0.257
10,CCAGACAGGTGAAAGGGAACTCAGTCTGGTACGC,-0.152
11,GCATATAGGTAATACTAGGTGAAAGTCCGATTGT,0.212
12,GCTTTCGGGTCAAAGGTTATAGCATGAATAGAAT,5.79
13,TCGAGTAGGTTAGGGTCATTCAGAATGGCGTCGA,4.32
14,ATCGAAAGGTCGAAGGTGAGTTTACCCACCCGAA,4.33
15,TCGAGTAGGTTACCAATGGGGGATTCAGCTTTCT,0.83
16,CAAACTAGGTCAAGGTCACAGTCGGTTTGTGCCA,5.06
17,CGACCTAGGTCATCCAGGACAGTGAATACATTGA,4.85
18,CAAACTAGGTCATGGTCAAAGTCGGTTTGTGCCA,2.18
19,CCTATTTGTTGACCATAAGGGCAACCGAAGCTCG,1.09
20,TCTTGTTGATCAGCAGGTTAAGAAAGCTGGCCAA,0.36
